Results filed as inconclusive are left out. Activity calls are given as the source filed them.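 The calls were made as follows, unless noted: active = GFP response, as percent of the DMSO control, above the screen-wide mean plus 3 SD, about 139; inconclusive = no response measured because the compound's own fluorescence interfered; inactive = the rest.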

The nature of assay [1]: yeast TOR pathway RPL19A-GFP modulators, primary screen, cell-based, S. cerevisiae, multiplex flow cytometry (AID 1862; in the data active = percent of DMSO control GFP below about 86%;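 also: lower values mimic rapamycin by blocking the RPL19A rise seen in DMSO cells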). As to conditions: S. cerevisiae RPL19A-GFP strain, flow cytometry fluorescence, 3 h; at 10 µM; stronger effect = lower value.
The nature of assay [2]: modulators of MEP2-GFP levels in yeast, primary screen, S. cerevisiae, multiplex flow cytometry (AID 1867).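 Also: median GFP channel fluorescence of barcode-gated MEP2-GFP cells measured by flow cytometry.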 As to conditions: S. cerevisiae MEP2-GFP strain, 3 h, at 10 µM, stronger effect = higher value, 100% means same as DMSO wells. A general note: In flow cytometry, cells or beads pass a laser one at a time.
Assay [3] in a line: modulators of CIT2-GFP expression in yeast, primary screen, S. cerevisiae, GFP fusion, multiplex flow cytometry (AID 1870;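 active = percent response above a set limit, the screen-wide mean plus 3 SD, cut at about 130% in these data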;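 also: barcoded CIT2-GFP strain pooled with four other GFP strains with rapamycin as positive control; median GFP fluorescence per well over plate mean of DMSO wells so 100% = DMSO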). The conditions noted are these: 3 h, at 10 µM, stronger effect = higher value.
Assay [4] can be described thus: modulators of LAP4-GFP expression in yeast, primary screen, S. cerevisiae, multiplex flow cytometry (AID 1873;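 active = GFP signal, as percent of the solvent control, above the screen mean plus 3 SD, about 149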). The conditions noted are these: 3 h, at 10 µM, stronger effect = higher value.
A short description of assay [5]: modulators of AGP1-GFP expression in yeast TOR pathway, primary screen, cell-based, multiplex flow cytometry, S. cerevisiae (AID 1887;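 active = GFP signal above the screen-wide mean plus 3 SD, that is over about 124.5% of the solvent control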;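 also: AGP1-GFP fusion strain of S. cerevisiae within a five-strain barcoded multiplex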). The conditions noted are these: 3 h, at 10 µM, stronger effect = higher value.
The nature of assay [6]: inhibitors of CD8+ T cell-vesicle binding, pilot screen, LFA-1/ICAM-1 modulator project, MLPCN validation set, flow cytometry (AID 2523;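 active = response below a set limit, under 55% cells CD8-positive and vesicle-bound, and CD8 cells' 90th-percentile brightness under 279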;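 as to vesicle binding response: mean PE anti-B7-1 fluorescence of CD8+ cells relative to row control; 100% = QL9-loaded vesicles with DMSO vehicle in the same plate row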). The conditions noted are these: 2C mouse CD8+ T cells, at 7 µM, stronger effect = lower value; double positive events: measured here: CD8+/vesicle+ event percentage.
Assay [7] concerns the target Integrin beta-1 (Homo sapiens) + Integrin alpha-4 (Homo sapiens) (UniProt P13612+P05556). As to the kind of experiment: inhibition of HUTS-21 binding to VLA-4, pilot screen, VLA-4 allosteric modulator project, U937 cells, HUTS-21 mAb, flow cytometry, validation set (AID 2674;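 active = inhibition above 50%, about 3 SD of the validation set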;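 also: antibody binding induced by the VLA-4 ligand LDV present at three times its Kd; 0% = LDV ligand with antibody and no compound and 100% = antibody without LDV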). The conditions noted are these: HUTS-21 LIBS mAb binding, at 6.7 µM, stronger effect = higher value, binding induced by LDV ligand.

Assay [8] in a line: superoxide lowering in aged yeast cells, pilot screen, validation compound set (AID 2706;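 active = superoxide response below 65% of plate, a cut near 3 SD across the whole screen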;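 also: yeast exposed to compound for one week at 30 degrees C before staining; 100% = mean of all compound wells on the same plate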). As to conditions: S. cerevisiae aging, superoxide DHE fluorescence; at 10 µM; stronger effect = lower value.
The target of assay [9] is Beta-adrenergic receptor kinase 1 (Homo sapiens) (UniProt P25098). Kind of assay: GRK2 binders displacing RNA aptamer, biochemical, validation, human GRK2, bead flow cytometry (AID 488806;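 active = aptamer binding inhibition above 30%, about 3 SD of noise from non-fluorescent compounds; inactive = inhibition at or below 30%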). The conditions noted are these: bead-bound GRK2, FAM-aptamer displacement, at 10 µM, stronger effect = higher value.
In assay [10] the target is Beta-2 adrenergic receptor (Homo sapiens) (UniProt P07550). Kind of assay: beta2AR agonists driving receptor internalization, pilot screen, cell-based, FAP fluorogen, flow cytometry, validation set (AID 504459;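 active = percent response above 42, roughly 3 SD of non-fluorescent test compounds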;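 also: agonist-driven loss of surface beta2AR via internalization measured by FAP dye flow cytometry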). The conditions noted are these: Am2.2-beta2AR cells, FAP surface receptor flow cytometry; at 10 µM; stronger effect = higher value.
Assay [11] addresses AP-2 complex subunit beta (Homo sapiens) (UniProt P63010). Kind of assay: inhibitors of arrestin peptide binding to AP2, pilot screen, biochemical, validation set, GST-AP2 beads, flow cytometry (AID 504541;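 active = inhibition above 54%, about 3 SD of non-fluorescent compounds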;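 also: AP2 carries R879A mutation and is captured from E. coli lysate; bead-bound FITC arrestin peptide fluorescence measuring arrestin peptide binding to AP2; 0% = DMSO wells and 100% = excess unlabeled arrestin peptide control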). The conditions noted are these: FITC arrestin peptide, at 10 µM, stronger effect = higher value, AP2 beta2 appendage fragment, R879A mutant.
A short description of assay [12]: yeast V-ATPase proton transport modulators, S. cerevisiae, pHLuorin, HTS validation (AID 504600; in the data active = response above about 15%;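 also: plate controls were DMSO for no effect and reference compound for full effect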). The conditions noted are these: S. cerevisiae pHLuorin cytosolic pH, at 10 µM, stronger effect = higher value.
Assay [13] concerns anti-desmoglein-3 scFv antibody binding to human DSG3. As to the kind of experiment: inhibitors of anti-DSG3 scFv binding to DSG3, pilot screen, biochemical, validation compound set, bead-based, flow cytometry (AID 588368;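 active = binding below the plate cutoff, the plate median minus 3 SD, with a reading above zero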;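 also: signal is the median channel fluorescence of bead-bound GFP antibody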). As to conditions: Protein G beads, DSG3-Fc, scFv-GFP binding, at 10 µM, stronger effect = lower value.
The nature of assay [14]: inhibitors of fungal efflux pumps CDR1, CDR2, MDR1, pilot screen, validation compound set, multiplex, phenotypic (AID 588506;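 active = efflux inhibition above 0.42, the validation set average plus 4 SD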;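 also: Nile Red retained in cells so higher fluorescence means more efflux inhibition; 0 = negative control wells and 1 = enniatin B 25 µM full block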). The conditions noted are these: S. cerevisiae pump-expressing triplex, Nile Red efflux flow cytometry; at 10 µM; stronger effect = higher value; the pumps come from Candida albicans.
Assay [15] concerns the target ATP-binding cassette sub-family B member 6 (Homo sapiens) (UniProt Q9NP58). As to the kind of experiment: ABCB6 transporter inhibitors, pilot screen, K562-ABCB6 cells, flow cytometry, validation set (AID 588550;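 active = inhibition above the screen-wide mean plus 3 SD, about 51%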;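 also: 0% = DMSO wells and 100% = benzethonium chloride 70 µM positive control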). The conditions noted are these: K562-ABCB6 porphyrin accumulation, 1 h, at 10 µM, stronger effect = higher value.
Assay [16] can be described thus: promoters of myeloid differentiation in arrested cells, primary screen, cell-based, GFP/MAC1 double positive, flow cytometry, validation set (AID 588685;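 active = differentiation response of at least 50%, scaled between solvent and reference control, from cells with both markers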;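 also: compound exposure lasts four days before antibody staining and flow analysis; 0% = DMSO wells and 100% = 5 µM fulvestrant positive control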). As to conditions: ER-HoxA9 marrow cells, stronger effect = higher value, normalized: vehicle 0, fulvestrant 100.

Chain of ATP-binding cassette sub-family B member 6 (Homo sapiens) (Q9NP58 whole entry, looked up): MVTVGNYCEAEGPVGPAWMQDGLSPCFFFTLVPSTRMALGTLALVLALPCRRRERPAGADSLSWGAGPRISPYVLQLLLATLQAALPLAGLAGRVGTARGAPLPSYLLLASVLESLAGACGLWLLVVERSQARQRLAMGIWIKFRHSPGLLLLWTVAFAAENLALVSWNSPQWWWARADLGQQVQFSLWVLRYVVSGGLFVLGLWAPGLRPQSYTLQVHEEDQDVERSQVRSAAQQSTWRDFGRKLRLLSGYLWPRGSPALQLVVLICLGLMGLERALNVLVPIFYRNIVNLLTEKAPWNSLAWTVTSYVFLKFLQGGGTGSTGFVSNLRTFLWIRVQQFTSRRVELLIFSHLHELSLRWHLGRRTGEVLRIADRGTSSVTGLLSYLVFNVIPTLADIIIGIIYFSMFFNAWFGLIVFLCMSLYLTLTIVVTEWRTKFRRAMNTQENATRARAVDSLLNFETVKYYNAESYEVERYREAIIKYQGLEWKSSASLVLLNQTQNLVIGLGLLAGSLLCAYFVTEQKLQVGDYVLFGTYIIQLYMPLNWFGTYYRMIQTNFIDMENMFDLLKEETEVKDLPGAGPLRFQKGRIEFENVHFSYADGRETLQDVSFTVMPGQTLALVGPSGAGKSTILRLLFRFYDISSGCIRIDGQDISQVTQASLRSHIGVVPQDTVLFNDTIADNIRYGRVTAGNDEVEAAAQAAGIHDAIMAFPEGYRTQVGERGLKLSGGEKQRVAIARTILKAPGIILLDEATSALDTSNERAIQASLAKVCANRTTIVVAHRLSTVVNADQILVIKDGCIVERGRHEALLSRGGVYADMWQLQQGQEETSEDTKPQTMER
Chain of Integrin beta-1 (Homo sapiens) + Integrin alpha-4 (Homo sapiens) (P05556 whole entry, looked up): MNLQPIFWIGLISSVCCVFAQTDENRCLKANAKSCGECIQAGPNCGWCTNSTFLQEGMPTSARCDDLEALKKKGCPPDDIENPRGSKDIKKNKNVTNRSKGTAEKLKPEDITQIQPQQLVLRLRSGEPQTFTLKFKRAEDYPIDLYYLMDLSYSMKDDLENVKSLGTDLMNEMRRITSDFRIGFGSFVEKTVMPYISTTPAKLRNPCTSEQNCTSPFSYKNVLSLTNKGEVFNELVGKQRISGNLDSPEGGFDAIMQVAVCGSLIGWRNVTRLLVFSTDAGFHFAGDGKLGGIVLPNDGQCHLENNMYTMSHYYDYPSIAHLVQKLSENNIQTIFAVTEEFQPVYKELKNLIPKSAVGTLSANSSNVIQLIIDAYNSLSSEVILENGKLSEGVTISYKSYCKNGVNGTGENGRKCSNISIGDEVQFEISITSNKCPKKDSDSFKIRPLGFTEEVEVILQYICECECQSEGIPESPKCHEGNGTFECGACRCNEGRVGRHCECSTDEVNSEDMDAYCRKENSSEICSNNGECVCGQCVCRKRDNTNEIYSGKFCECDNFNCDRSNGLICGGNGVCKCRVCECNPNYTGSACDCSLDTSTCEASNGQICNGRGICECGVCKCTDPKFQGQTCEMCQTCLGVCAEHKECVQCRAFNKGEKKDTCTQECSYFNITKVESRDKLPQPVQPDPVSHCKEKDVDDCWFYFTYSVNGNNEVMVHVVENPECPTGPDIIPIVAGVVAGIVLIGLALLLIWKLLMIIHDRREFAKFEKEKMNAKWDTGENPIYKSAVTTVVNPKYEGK
Chain of Integrin beta-1 (Homo sapiens) + Integrin alpha-4 (Homo sapiens) (P13612 whole entry, looked up): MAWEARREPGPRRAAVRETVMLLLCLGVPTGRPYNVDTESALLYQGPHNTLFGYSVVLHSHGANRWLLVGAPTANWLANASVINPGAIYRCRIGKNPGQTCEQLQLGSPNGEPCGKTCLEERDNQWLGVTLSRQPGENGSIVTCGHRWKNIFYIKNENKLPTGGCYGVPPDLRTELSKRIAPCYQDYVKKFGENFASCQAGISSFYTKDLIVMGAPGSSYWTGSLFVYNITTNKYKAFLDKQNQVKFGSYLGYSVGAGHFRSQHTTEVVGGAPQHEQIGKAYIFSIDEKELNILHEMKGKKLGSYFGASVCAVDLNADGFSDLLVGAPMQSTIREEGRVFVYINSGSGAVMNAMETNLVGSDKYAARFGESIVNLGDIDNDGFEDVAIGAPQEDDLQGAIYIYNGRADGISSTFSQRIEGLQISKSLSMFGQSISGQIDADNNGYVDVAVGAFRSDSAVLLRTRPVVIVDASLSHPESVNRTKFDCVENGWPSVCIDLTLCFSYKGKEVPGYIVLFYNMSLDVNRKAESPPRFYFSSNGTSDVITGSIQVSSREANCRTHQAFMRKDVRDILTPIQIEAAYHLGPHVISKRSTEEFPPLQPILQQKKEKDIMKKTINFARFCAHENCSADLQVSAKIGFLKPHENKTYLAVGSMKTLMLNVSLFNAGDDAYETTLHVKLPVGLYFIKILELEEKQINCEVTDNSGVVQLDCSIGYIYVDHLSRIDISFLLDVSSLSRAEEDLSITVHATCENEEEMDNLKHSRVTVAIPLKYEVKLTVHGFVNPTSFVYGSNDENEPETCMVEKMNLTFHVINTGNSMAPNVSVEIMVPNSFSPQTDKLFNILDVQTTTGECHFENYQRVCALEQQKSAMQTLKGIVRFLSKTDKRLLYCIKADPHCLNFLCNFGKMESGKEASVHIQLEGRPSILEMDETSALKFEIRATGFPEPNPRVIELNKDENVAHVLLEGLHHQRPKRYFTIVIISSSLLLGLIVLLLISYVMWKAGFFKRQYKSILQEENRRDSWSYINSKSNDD
Chain of AP-2 complex subunit beta (Homo sapiens) (P63010 whole entry, looked up, the tested form may be a part, one chain of several): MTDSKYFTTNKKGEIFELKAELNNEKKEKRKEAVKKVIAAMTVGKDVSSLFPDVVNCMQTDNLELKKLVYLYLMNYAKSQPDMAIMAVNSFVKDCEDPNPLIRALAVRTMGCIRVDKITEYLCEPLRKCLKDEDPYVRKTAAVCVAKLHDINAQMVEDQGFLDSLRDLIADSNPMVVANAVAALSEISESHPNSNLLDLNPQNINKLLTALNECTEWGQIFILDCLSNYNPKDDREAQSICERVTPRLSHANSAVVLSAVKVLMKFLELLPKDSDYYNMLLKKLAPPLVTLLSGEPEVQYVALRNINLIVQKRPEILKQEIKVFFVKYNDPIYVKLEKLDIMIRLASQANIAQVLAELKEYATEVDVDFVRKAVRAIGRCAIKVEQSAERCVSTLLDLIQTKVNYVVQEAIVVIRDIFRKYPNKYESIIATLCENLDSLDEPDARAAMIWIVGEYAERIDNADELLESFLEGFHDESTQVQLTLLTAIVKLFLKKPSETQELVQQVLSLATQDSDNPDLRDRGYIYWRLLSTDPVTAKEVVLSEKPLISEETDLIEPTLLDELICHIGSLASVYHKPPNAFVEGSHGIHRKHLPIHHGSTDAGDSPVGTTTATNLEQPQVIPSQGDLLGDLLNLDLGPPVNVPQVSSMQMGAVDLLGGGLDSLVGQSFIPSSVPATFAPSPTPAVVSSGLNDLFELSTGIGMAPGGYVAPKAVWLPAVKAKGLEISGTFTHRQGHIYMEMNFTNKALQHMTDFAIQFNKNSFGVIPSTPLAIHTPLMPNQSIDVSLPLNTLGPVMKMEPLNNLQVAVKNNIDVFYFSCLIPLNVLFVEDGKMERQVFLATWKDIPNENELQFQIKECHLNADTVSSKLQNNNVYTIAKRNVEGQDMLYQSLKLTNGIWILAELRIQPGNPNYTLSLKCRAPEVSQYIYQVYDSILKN
Chain of Beta-adrenergic receptor kinase 1 (Homo sapiens) (P25098 whole entry, looked up): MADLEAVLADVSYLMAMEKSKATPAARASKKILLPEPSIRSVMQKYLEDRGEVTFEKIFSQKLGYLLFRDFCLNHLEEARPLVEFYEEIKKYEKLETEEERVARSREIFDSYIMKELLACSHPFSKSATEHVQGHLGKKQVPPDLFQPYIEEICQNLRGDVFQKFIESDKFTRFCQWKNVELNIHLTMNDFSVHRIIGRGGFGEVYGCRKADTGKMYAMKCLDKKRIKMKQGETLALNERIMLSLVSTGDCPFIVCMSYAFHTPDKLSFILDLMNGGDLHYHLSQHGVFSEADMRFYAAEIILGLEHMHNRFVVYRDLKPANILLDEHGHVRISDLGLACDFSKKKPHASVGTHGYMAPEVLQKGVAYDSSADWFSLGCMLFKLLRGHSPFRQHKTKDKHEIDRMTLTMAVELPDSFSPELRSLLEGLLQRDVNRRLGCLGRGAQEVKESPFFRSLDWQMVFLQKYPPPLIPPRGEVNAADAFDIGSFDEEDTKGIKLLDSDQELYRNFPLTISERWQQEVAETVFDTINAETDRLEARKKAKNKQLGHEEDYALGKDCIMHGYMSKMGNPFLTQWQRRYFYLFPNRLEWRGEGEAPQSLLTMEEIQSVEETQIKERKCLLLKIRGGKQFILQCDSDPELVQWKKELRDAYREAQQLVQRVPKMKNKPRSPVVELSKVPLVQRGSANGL
Chain of Beta-2 adrenergic receptor (Homo sapiens) (P07550 whole entry, looked up): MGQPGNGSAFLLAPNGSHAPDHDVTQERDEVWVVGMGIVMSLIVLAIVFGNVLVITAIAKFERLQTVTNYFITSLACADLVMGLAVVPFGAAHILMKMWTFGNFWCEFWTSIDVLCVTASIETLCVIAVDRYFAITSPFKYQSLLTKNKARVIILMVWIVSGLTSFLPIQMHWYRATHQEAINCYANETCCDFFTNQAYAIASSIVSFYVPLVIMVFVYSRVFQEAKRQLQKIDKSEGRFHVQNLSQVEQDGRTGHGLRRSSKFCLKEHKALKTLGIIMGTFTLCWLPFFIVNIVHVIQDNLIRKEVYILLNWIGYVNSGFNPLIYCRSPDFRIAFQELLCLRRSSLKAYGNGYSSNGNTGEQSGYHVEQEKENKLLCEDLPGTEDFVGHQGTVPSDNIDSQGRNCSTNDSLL

Consider `CCc1cc(=O)oc2cc3occ(-c4ccc(OC)c(F)c4)c3cc12`, for which the percent of DMSO control GFP in assay [1] was 96.8% (inactive). For the same compound, the results for the GFP response vs DMSO in assay [2] and in [4] were 116% (inactive) and 93% (inactive), respectively. Moreover, the percent response of DMSO control in assay [3] is 111% (inactive). For the same compound, in assay [5], the GFP response, % of DMSO was 87.7% (inactive). This compound also displayed a double positive events in [6] of 60.2%. Also, the vesicle binding response in assay [6] was 260% (inactive). For the same compound, the inhibition (commonly the change of the read-out against control, counted positive when it falls) in assay [7] was 16.2% (inactive); in assay [11] it was 6.17% (inactive); in assay [15], 15% (inactive). The superoxide response (% of plate) in assay [8] was 88% (inactive). Moreover, in assay [9], the aptamer binding inhibition was -1% (inactive). Moreover, the response was 25.5% (inactive) in assay [10] and 0.45% (inactive) in assay [12]. The binding (% of control) in assay [13] was 107% (inactive). The efflux inhibition (fraction of control) in assay [14] was 0.63 (active). In addition, the differentiation response in assay [16] was 10.6% (inactive).

Regarding `CC(C)CN1CCN(Cc2ccc3ncccc3c2)CC1CCO` (stereo not given), in assay [1], the percent of DMSO control GFP was 103% (inactive). The GFP response vs DMSO in assay [2] is 96.2% (inactive); in [4], 84.8% (inactive). For the same compound, the percent response of DMSO control in assay [3] is 118% (inactive). Besides, the GFP response, % of DMSO in assay [5] is 103% (inactive). Further, the double positive events in assay [6] was determined as 62%. Besides, the vesicle binding response in assay [6] is 290% (inactive). In addition, the inhibition in assay [7] was 4.73% (inactive); in assay [11], -6.16% (inactive); in assay [15] it was -9% (inactive). In assay [8], the superoxide response (% of plate) is 95% (inactive). Also, in [9], the aptamer binding inhibition was -1% (inactive). Moreover, the values for the response in [10] and in assay [12] were -8.31% (inactive) and 1.7% (inactive), respectively. Also, in assay [13], the binding (% of control) was 103% (inactive). In addition, the efflux inhibition (fraction of control) in assay [14] is 0.24 (inactive). For the same compound, the differentiation response in assay [16] is 6.11% (inactive).

In the case of `CC(C)CN1CCN(Cc2ccc(C#CC(C)(C)O)cc2)CC1CCO` (stereo not given), the percent of DMSO control GFP in [1] was 92% (inactive). In addition, the GFP response vs DMSO in assay [2] was 132% (inactive); in assay [4], 78.7% (inactive). Further, the percent response of DMSO control in [3] is 102% (inactive). In assay [5], the GFP response, % of DMSO is 86.6% (inactive). Also, in assay [6], the double positive events is 67.3%. The vesicle binding response in assay [6] is 215% (inactive). In addition, the inhibition in assay [7] was -8.09% (inactive); in assay [11], 29.9% (inactive); in [15], 9% (inactive). Further, the superoxide response (% of plate) in assay [8] is 92.7% (inactive). Moreover, the aptamer binding inhibition in assay [9] is 0% (inactive). Further, the values for the response in assay [10] and in assay [12] were -11.4% (inactive) and -6.34% (inactive), respectively. The binding (% of control) in assay [13] is 98.3% (inactive). The efflux inhibition (fraction of control) in [14] was 0.34 (inactive). For the same compound, in assay [16], the differentiation response is -2.46% (inactive).

As to `O=C(CNC(=O)OCc1ccccc1)Oc1cc2oc(=O)cc(-c3ccccc3)c2cc1Cl`, in assay [1], the percent of DMSO control GFP was 97.5% (inactive). Moreover, the GFP response vs DMSO in assay [2] and in [4] was 107% (inactive) each time. For the same compound, the percent response of DMSO control in [3] is 111% (inactive). In assay [5], the GFP response, % of DMSO is 71.1% (inactive). In assay [6], this compound registered a double positive events of 61.1%. In addition, the vesicle binding response in assay [6] was 423% (inactive). Further, the inhibition in [7] was -0.27% (inactive); in [11], 12.8% (inactive); in assay [15], 1% (inactive). Further, the superoxide response (% of plate) in assay [8] is 207% (inactive). For the same compound, the aptamer binding inhibition in assay [9] is 8% (inactive). For the same compound, the response was -13.2% (inactive) in [10] and -27.5% (inactive) in assay [12]. In addition, in assay [13], the binding (% of control) was 103% (inactive). In assay [14], the efflux inhibition (fraction of control) was -0.09 (inactive). Besides, in assay [16], the differentiation response was -4% (inactive).

For the compound `Cc1c2c(nc3c(C)cccc13)OC(C)C2` (stereo not given), the percent of DMSO control GFP in [1] was 105% (inactive). Besides, the values for the GFP response vs DMSO in assay [2] and in assay [4] were 100% (inactive) and 97.3% (inactive), respectively. In addition, in assay [3], the percent response of DMSO control is 112% (inactive). Besides, in assay [5], the GFP response, % of DMSO was 103% (inactive). This compound also displayed a double positive events in [6] of 52%. Moreover, the vesicle binding response in [6] is 31.8% (active). The inhibition is -3.57% (inactive) in assay [7], 2.14% (inactive) in assay [11] and 3% (inactive) in assay [15]. For the same compound, the superoxide response (% of plate) in assay [8] was 99.9% (inactive). For the same compound, the aptamer binding inhibition in assay [9] is -2% (inactive). Moreover, the response in assay [10] was -11.5% (inactive); in [12] it was 3.8% (inactive). Besides, the binding (% of control) in assay [13] was 97.6% (inactive). Also, the efflux inhibition (fraction of control) in assay [14] was 0.11 (inactive). The differentiation response in [16] is -9.53% (inactive).

For the origin of these results see PubChem BioAssay.
